# Tau fibril ThT = inhibitors of human tau fibril formation, thioflavin T binding; recombinant tau K18 P301L, heparin-induced fibrillization, ThT fluorescence; P10636; Potency, µM (titrated, usually from 57.4 µM), without a hit: at the top dose activity, negative = inhibition, hits mostly inhibitors; 270,000 tested, 2.1% active; AID 1460; further: potency means the concentration at half of the fitted maximal effect; nearly all actives have a fitted effect of over 55% in size
# Target sequence (P10636 561-689 P618L limits assumed): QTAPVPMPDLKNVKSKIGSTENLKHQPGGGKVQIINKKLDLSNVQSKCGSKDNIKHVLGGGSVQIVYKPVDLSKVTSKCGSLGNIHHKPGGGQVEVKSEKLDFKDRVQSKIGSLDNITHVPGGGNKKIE
#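 K18 P301L tau (15 uM + 0.24 uM Alexa 594-tagged), heparin 20 uM, NaOAc pH 7, 6 h 37 C; ThT 30 uM, 1 h RT, ex 450/em 510 nm.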
# Tau fluor cs = counter-screen for tau fibril formation inhibitors; AID 1463; tau K18 P301L (four-repeat tau fragment) Alexa594 fluorescence, heparin fibrillization; Potency, µM (titrated, usually from 57.7 µM), for the others: at the top dose activity change, negative = decrease; 280,000 tested, 0.93% active; further: potency means the concentration at half of the fitted maximal effect; nearly all actives have a fitted effect of over 55% in size
#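 Human K18 P301L tau (15 uM unlabeled plus 0.24 uM Alexa 594-labeled, final) in 100 mM sodium acetate pH 7 was mixed with compound and 20 uM heparin and incubated 6 hr at 37 C.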
# Sfp inh = blocks B. subtilis Sfp PPTase activity. Biochemical Sfp PPTase activity, qHTS. 310,000 tested, 3.5% active. Q9F4F7. Potency, µM, for inactives: largest response in the series, negative = inhibition, hits mostly inhibitors;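 further: the enzyme is Sfp with the accession as filed and its product quenches rhodamine fluorescence; potency means the concentration at half of the fitted maximal effect; 0% = enzyme reaction without inhibitor and -100% = no enzyme wells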
#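 With Hepes-Na pH 7.6 buffer containing 10 mM MgCl2, Sfp (15 nM) modified BHQ-2-YbbR (12.5 uM) using rhodamine-CoA (5 uM). Two reads 30 minutes apart at 525/598 nm yielded each well's rate.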
# FBPA coupling cs = coupling enzyme interference in Giardia aldolase counter-screen | coupling enzyme system counterscreen, AmpLite Red fluorescence | activity change, negative = inhibition, % at 58.2 µM, hits read low | 290,000 tested, 0.67% active | AID 2472; in the data active means activity change below about -30%
#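 Counterscreen of the coupled detection system alone, without aldolase: glyceraldehyde-3-phosphate coupling enzymes plus AmpLite Red readout. Compounds at 57.5 uM final, 10 min RT preincubation, 20 min RT reaction, fluorescence 525/598 nm.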
# Tau fibril FP = tau fibrillization inhibition (FP); P10636; K18 P301L tau heparin fibrillization, Alexa594 FP, 6 h; Potency, µM (series often up to 57.7 µM), for inactives: at the highest dose activity, negative = inhibition, usual class: inhibitors; 280,000 tested, 0.39% active; AID 1468; further: potency means the concentration at half of the fitted maximal effect; nearly all actives have a fitted effect of over 55% in size
#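 Human tau K18 […] P301L fragment, 15 uM unlabeled plus 0.24 uM Alexa 594-labeled tau (final), with compound and 20 uM heparin in 100 mM sodium acetate pH 7; 6 hr at 37 C, then Alexa 594 FP read.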
# Numbers without * were called inactive; u = inconclusive; x = not tested or not shown; [ ] = another dose, or the depositor's remark. The list is not random: actives were taken first. Their share in the collection is about 5.2%. Unless noted, the call rests on the fitted dose curve; in most records, active means well fitted curve in the direction sought with a large enough effect; inconclusive means small, poorly fitted or top-dose-only effect, or another doubt; inactive means no such curve, though single readings can be large; an effect the other way counts as inactive or inconclusive. Unless noted, on the % scale 0 is the no-effect control and ±100 the full control effect.
SMILES,Tau fibril ThT,Tau fluor cs,Sfp inh,FBPA coupling cs,Tau fibril FP
CCOC(=O)/C(C#N)=C1\SS/C(=C(/C#N)C(=O)OCC)S1,2.82µM*,-29.1%,10µM*,1.6,6.31µM*
CC(C)Cn1c(=O)c2ccccc2n2c(CCC(=O)Nc3ccc(F)cc3)nnc12,-14.7%,-21.3%,x,x,-15.9%
CC(C)C(=O)N(c1ccc2oc(=O)sc2c1)S(=O)(=O)c1ccccc1,u,-14.3%,17.8µM*,0.6,-6.2%
O=C(O)c1cc(-c2cc(C(=O)O)c3ccccc3n2)nc2ccccc12,x,x,3.6%,5.0,x
O=C(Nc1cnn(Cc2c(Cl)cccc2Cl)c1)c1ccc([N+](=O)[O-])cc1,-20.2%,25.1µM*[quencher],-5.9%,-2.9,u
Cc1[nH]n(-c2ccc(F)cc2)c(=O)c1/C=N/c1sc2c(c1C#N)CCCC2,u,-13.0%,8.1%,-0.7,3.4%
CCCn1c(O)c(CN2CCCCC2)c(C)c(C#N)c1=O,u,-19.2%,-3.4%,-39.7*,u
O=[N+]([O-])c1c(NCCCO)cc(Sc2nc3ccccc3s2)c2nonc12,2.24µM*,u,-3.9%,0.2,-20.8%
Cc1cc2cc(C(c3nnnn3Cc3ccco3)N3CCc4ccccc43)c(=O)[nH]c2cc1C (stereo unspecified),25.1µM*,-28.3%,10µM*,-13.1,u
Cc1cc(-n2c(SCc3ccccc3F)nc3n[nH]c(C)c3c2=N)ccc1Cl,4.9%,-20.6%,15.9%,-1.0,17.8µM*
Fc1ccccc1Cc1noc(CN2CCC(OCc3cccnc3)CC2)n1,-15.4%,12.1%[2.34 µM],35.5µM*,0.2,-0.8%
O=C(NCc1ccccc1)c1ccc(/C=N/O)nc1,-0.3%,7.2%,-19.3%,2.3,2.8%
COc1ccccc1NS(=O)(=O)c1cc(NC(=O)c2ccc(Cl)nc2)ccc1Cl,14.8%,22.4µM*[quencher],-15.5%,-3.1,25.1µM*
COCCCNC(=O)CSc1nc2cc3c(cc2c(=O)n1CCCCCC(=O)NCc1ccc(OC)cc1)OCO3,16.0%,13.6%,x,x,-6.3%
COC(=O)Nc1sc2c(c1C(=O)NC1CC1)CCCCCC2,-9.7%,-7.4%,31.6µM*,2.5,2.5%
O=C(O)CCS(=O)(=O)c1cccc2cccnc12,-6.0%,4.2%,12.4%,1.4,0.8%
O=C(O)CCCCCn1c(O)c(C=C2N=c3ccccc3=N2)sc1=S,12.6µM*,u,u,5.9,17.9%
Fc1ccccc1Nc1n[nH]c(=S)s1,-17.2%,-2.2%,50.1µM*,2.1,-1.7%
N#Cc1c(/N=C/C=C/c2ccccc2)sc2c1CCCC2,u,-12.5%,25.1µM*,1.6,0.7%
Cc1sc(-n2c(C)cc(/C=N/n3cnnc3)c2C)c(C#N)c1C,-15.3%,-4.5%,20µM*,0.8,0.8%
Cc1ccc(N/N=C(\Cc2nc3ccccc3[nH]2)c2ccccc2)cc1,u,-27.7%,-9.5%,-4.8,-2.7%
CC(C)OC(=O)CC1C(=O)NCCN1C(=S)NC(=O)c1cccs1 (stereo unspecified),-23.4%,-20.6%,56.2µM*,-3.8,-9.7%
COc1cccc([C@@H]2Oc3ccc(OC)cc3C(=O)[C@H]2OC(=O)Nc2ccc(OC(F)F)cc2)c1,-5.4%,-25.9%,-7.5%,1.2,-12.8%
CN(C)c1ccc(N=Cc2nc(-c3ccccc3)oc2O)cc1,2.24µM*,u,-2.4%,0.2,-8.7%
O=C(NNC(=O)C12CC3CC(CC(C3)C1)C2)c1cnccn1,-2.8%,-0.1%,-27.8%,-0.7,7.5%
SMILES,Tau fibril ThT,Tau fluor cs,Sfp inh,FBPA coupling cs,Tau fibril FP
COc1ccc(Br)cc1CNC(=O)c1cc2n(n1)CCCN(Cc1ccc(C)cc1)C2=O,-12.7%,-8.7%,x,x,0.5%
COC(=O)c1ccc(NC(=O)CC2C(=O)N(c3cccc(OC)c3)C(=O)N2Cc2ccco2)cc1 (stereo unspecified),7.7%,-13.5%,x,x,0.2%
CN(C)c1ccc(C2NCCS2)cc1 (stereo unspecified),28.2µM*,-15.3%,-2.1%,-0.8,u
C=C1CC2C(=O)N(Cc3cc(OC)ccc3OC)C(C(=O)OCC)C1N2C (stereo unspecified),x,x,7.2%,1.5,x
CCOC(=O)N1CCN(Cc2ccccn2)CC1,-6.1%,-0.8%,79.4µM*,-1.3,2.4%
Cc1ccc(C(=O)N2CCN(Cc3ccc4c(c3)OCO4)CC2)o1,-10.8%,-1.2%,6.7%,-4.7,-4.3%
COc1ccccc1CNc1ncnc2ccc(-c3cccc(C#N)c3)cc12,x,x,7.8%,-0.1,x
CCC(/C=C1\Sc2ccc(OC)cc2N1CC)=C\c1sc2ccc(OC)cc2[n+]1CCCS(=O)(=O)[O-],3.55µM*,0.794µM*[fluorescent],50.1µM*,-0.3,u
CCOC(=O)c1c(C)[nH]c(N=Nc2cc(C(=O)O)cc(C(=O)O)c2)c1C,u,-4.9%,-1.8%,17.0,-0.9%
O=S(=O)(c1ccc2nc(Nc3ccc(F)cc3)ccc2c1)N1CCCC1,u,u,x,x,-13.8%
CC(C)C1Oc2ccccc2N(CC(=O)N(Cc2ccccn2)CC2CCCO2)C1=O (stereo unspecified),-1.3%,-2.0%,0.8%,1.5,-7.3%
Cc1cc2nc3c(=O)[nH]c(=O)[nH]c3nc2c([N+](=O)[O-])c1N,14.1µM*,u,u,-30.0*,u
C=CCn1c(O)c(CN2CCN(Cc3ccccc3)CC2)c(C)c(C#N)c1=O,15.8µM*,-23.4%,-29.1%,-42.1*,u
COC(=O)c1ccc(NC(=O)c2c(Br)cnn2C)cc1,x,x,35.5µM*,-3.0,x
CCCCCCCCCCCCCCCCCCCCCCCCCCCCCC,x,x,-18.3%,1.3,x
COC(C(=O)C(O)C(C)O)C1Cc2cc3cc(OC4CC(OC5CC(O)C(O)C(C)O5)C(O)C(C)O4)c(C)c(O)c3c(O)c2C(=O)C1OC1CC(OC2CC(OC3CC(C)(O)C(O)C(C)O3)C(O)C(C)O2)C(O)C(C)O1 (stereo unspecified),x,x,0.6%,x,x
COc1ccc(/C=C/c2cc(=O)c3cc(Cl)ccc3o2)cc1,u,-12.4%,50.1µM*,-4.1,-1.9%
Cc1ccc(NC2=C(N3CCCCC3)C(=O)c3ccccc3C2=O)cc1,-14.6%,-25.1%,-13.5%,-45.4*,-5.2%
Nc1nc(C2CC2)c(Sc2sc(N)nc2C2CC2)s1,17.8µM*,u,-21.4%,-2.1,-7.8%
COc1cccc(-c2nnc3n2N=C(c2c(OC)cccc2OC)CS3)c1,x,x,-10.0%,6.5,x
CC(=O)c1c(C)oc(C)c1CSCc1ccc(C(=O)O)o1,u,-11.2%,44.7µM*,-3.1,u
O=C(NCCc1c[nH]c2ccccc12)c1ccccc1O,x,x,8.3%,-0.4,x
O=[N+]([O-])/C(C(Cl)=C(Cl)Cl)=C(/NC1CC1)Sc1ccccc1,u,-18.0%,-14.3%,-5.7,u
COc1ccc(C(NC(=O)/C=C\c2ccco2)c2ccc(OC)c(OC)c2)cc1 (stereo unspecified),-9.2%,-10.4%,20µM*,2.8,-2.6%
COc1ccc(OC)c(/C=N/NC(=O)c2cc[n+](CC(=O)c3ccccc3)cc2)c1,11.2µM*,u,2.9%,-3.2,-7.1%
CCN(CC)C(=O)c1ccc(Oc2ccc([N+](=O)[O-])cc2Cl)cc1,-1.7%,-1.1%,-9.3%,0.9,7.1%
